Test systems include NEK4; NEK5; NEK6; NEK7; NEK9; NLK; PAK1; PAK2; PAK3; PAK4; PAK6; PAK7; PDGFRA; PDGFRB.
Common to all, as to conditions: concentration: 1 μM, replicates: in singlicate; n = 1
The next experiment deals with T1, NIK.
T1 construct: gene MAP3K14

The next experiment deals with T2, NIM1.
T2 construct: gene MGC42105

The test system of a further experiment is T3, OSR1.
T3 construct: gene OXSR1

For another experiment, the system named is T4, PCTK1.
T4 construct: gene CDK16

Another experiment concerns T5, PCTK2.
T5 construct: gene CDK17

A further experiment has as its system T6, PCTK3.
T6 construct: gene CDK18
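Further: KINOMEscan kinase panel screen.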

For the compound `Cc1ccc(-c2ccc3c(ccc4sc5c(c43)NC[C@@H](C)N=C5N(C)C)n2)cn1`, the “%Inh” value in the experiment on NEK4, in the experiment with NEK5, in the experiment with NEK6, in the experiment with NEK7, in the experiment with NEK9 and with NIK was 0% throughout. The “%Inh” value in the experiment with NIM1, with NLK, in the experiment with OSR1, with PAK1, in the experiment on PAK2 and in the experiment on PAK3 was 0% in each case. Further, the “%Inh” value stood at 0% with PAK4; 0% in the experiment on PAK6; 10% in the experiment on PAK7; 0% in the experiment on PCTK1; 0% in the experiment with PCTK2; 9% with PCTK3. The “%Inh” value in the experiment on PDGFRA and in the experiment on PDGFRB was 0% each time.

On to `O=C(NCCNc1ccnc(Nc2ccc(F)cc2)n1)Nc1ccc2c(c1)OCO2` [GSK1379882], for which the “%Inh” value with NEK4 was found to be 0%; with NEK5, 15%; in the experiment with NEK6, 0%; with NEK7, 0%; in the experiment on NEK9 it was 12%; in the experiment on NIK it was 22%. The “%Inh” value with NIM1 worked out at 18%; with NLK it was 0%; in the experiment with OSR1 it was 0%; in the experiment on PAK1, 0%; in the experiment on PAK2, 0%; in the experiment on PAK3 it was 0%. The “%Inh” value in the experiment with PAK4 stood at 0%; with PAK6, 12%; in the experiment with PAK7 it was 7%; in the experiment with PCTK1, 14%; with PCTK2, 0%; in the experiment on PCTK3, 0%. Moreover, the “%Inh” value in the experiment with PDGFRA is given as 6%; in the experiment with PDGFRB it was 53%.

For `COc1cc(OC)cc(-c2cc3cnc(N)nc3nc2NC(=O)NC(C)(C)C)c1`, the “%Inh” value in the experiment on NEK4 amounted to 0%; in the experiment on NEK5 it was 0%; in the experiment on NEK6 it was 0%; in the experiment with NEK7 it was 1%; with NEK9, 0%; in the experiment with NIK, 1%. Besides, the “%Inh” value with NIM1, in the experiment with NLK, in the experiment on OSR1, in the experiment on PAK1, in the experiment with PAK2 and in the experiment on PAK3 was 0% in each case. In addition, the “%Inh” value is 0% in the experiment with PAK4; 0% in the experiment on PAK6; 9% in the experiment on PAK7; 0% in the experiment on PCTK1; 0% in the experiment with PCTK2; 0% in the experiment with PCTK3. Also, the “%Inh” value in the experiment with PDGFRA and in the experiment on PDGFRB was 0% throughout.

Take `CCc1ccc(-c2ccc3c(c2)-c2nn(C)cc2S(=O)(=O)N3C)cc1`: the “%Inh” value in the experiment with NEK4, in the experiment with NEK5, with NEK6, in the experiment with NEK7, in the experiment with NEK9 and in the experiment with NIK was 0% in each case. The “%Inh” value turned out to be 0% in the experiment with NIM1; 0% in the experiment on NLK; 0% in the experiment on OSR1; 0% in the experiment on PAK1; 11% in the experiment with PAK2; 0% in the experiment on PAK3. Moreover, the “%Inh” value with PAK4 is recorded as 0%; in the experiment with PAK6, 9%; in the experiment with PAK7, 0%; in the experiment with PCTK1, 0%; with PCTK2, 0%; in the experiment on PCTK3, 0%. For the same compound, the “%Inh” value with PDGFRA and in the experiment on PDGFRB was 0% throughout.

Consider `O=C(NCc1cccs1)c1cc(C(=O)c2c(Cl)cccc2Cl)c[nH]1` [GW823670], for which the “%Inh” value came out at 0% with NEK4; 17% with NEK5; 0% with NEK6; 0% with NEK7; 0% with NEK9; 0% in the experiment on NIK. Moreover, the “%Inh” value was found to be 2% with NIM1; 0% with NLK; 0% with OSR1; 5% in the experiment on PAK1; 38% in the experiment with PAK2; 10% in the experiment with PAK3. The “%Inh” value is on record as 0% with PAK4; 0% with PAK6; 0% with PAK7; 0% with PCTK1; 0% in the experiment on PCTK2; 13% with PCTK3. The “%Inh” value with PDGFRA and in the experiment on PDGFRB was 0% each time.

For the compound `Nc1n[nH]c2ncc(-c3ccccc3)cc12` [SB-517081], the “%Inh” value with NEK4 is given as 26%; in the experiment on NEK5 it was 9%; in the experiment with NEK6 it was 0%; with NEK7, 0%; in the experiment with NEK9, 7%; in the experiment with NIK it was 0%. Moreover, the “%Inh” value is recorded as 28% in the experiment with NIM1; 13% in the experiment on NLK; 0% in the experiment on OSR1; 7% in the experiment on PAK1; 17% in the experiment on PAK2; 0% with PAK3. In addition, the “%Inh” value is recorded as 0% in the experiment with PAK4; 0% in the experiment on PAK6; 0% in the experiment with PAK7; 3% with PCTK1; 0% in the experiment on PCTK2; 31% in the experiment on PCTK3. Moreover, the “%Inh” value is reported as 51% in the experiment on PDGFRA and 97.3% in the experiment with PDGFRB.

As to `CN1C(=O)C(Nc2cc(Cl)c(O)c(Cl)c2)=C(c2ccc(Cl)cc2)C1=O` [SB-404321], the “%Inh” value came to 0% in the experiment on NEK4; 7% with NEK5; 0% in the experiment on NEK6; 0% with NEK7; 0% with NEK9; 30% in the experiment on NIK. For the same compound, the “%Inh” value in the experiment on NIM1 is given as 0%; in the experiment on NLK it was 0%; in the experiment with OSR1, 0%; in the experiment with PAK1, 0%; in the experiment with PAK2, 2%; with PAK3 it was 0%. Moreover, the “%Inh” value in the experiment on PAK4 worked out at 34%; in the experiment with PAK6, 0%; in the experiment on PAK7, 5%; in the experiment on PCTK1, 0%; in the experiment on PCTK2, 5%; in the experiment on PCTK3, 0%. The “%Inh” value in the experiment on PDGFRA and in the experiment on PDGFRB was 0% in each case.

As to `Nc1ncnc2c1ncn2-c1ccc(Cl)cc1` [AH2635], the “%Inh” value in the experiment with NEK4 was 0%; with NEK5 it was 12%; in the experiment with NEK6, 0%; in the experiment with NEK7, 0%; in the experiment on NEK9 it was 0%; in the experiment with NIK it was 89%. Moreover, the “%Inh” value came out at 27% with NIM1; 0% in the experiment with NLK; 0% with OSR1; 4% with PAK1; 0% in the experiment with PAK2; 7% in the experiment on PAK3. Besides, the “%Inh” value in the experiment on PAK4 came to 0%; in the experiment with PAK6 it was 0%; with PAK7, 6%; in the experiment on PCTK1, 0%; with PCTK2, 0%; in the experiment on PCTK3, 0%. The “%Inh” value with PDGFRA amounted to 38%; in the experiment with PDGFRB it was 86%.

In the case of `COc1cccc(C2=C(N(C)c3ccccc3)C(=O)NC2=O)c1` [SB-334865], the “%Inh” value with NEK4 is listed as 0%; with NEK5 it was 0%; in the experiment with NEK6 it was 0%; with NEK7, 0%; with NEK9, 0%; in the experiment on NIK, 100%. Also, the “%Inh” value in the experiment with NIM1 stood at 21%; with NLK, 29%; with OSR1 it was 0%; in the experiment on PAK1, 1%; in the experiment with PAK2, 0%; with PAK3, 1%. For the same compound, the “%Inh” value with PAK4, in the experiment with PAK6, with PAK7, with PCTK1, with PCTK2 and with PCTK3 was 0% each time. In addition, the “%Inh” value in the experiment on PDGFRA was found to be 0%; in the experiment with PDGFRB, 7%.

On to `CCC(=O)c1c(-c2ccccc2)c2cc(Cl)ccc2c(=O)n1Cc1cc(S(C)(=O)=O)n(CC(N)=O)n1`, for which the “%Inh” value in the experiment with NEK4, with NEK5, in the experiment with NEK6, in the experiment on NEK7, with NEK9 and in the experiment on NIK was 0% each time. The “%Inh” value came out at 14% in the experiment with NIM1; 0% with NLK; 0% in the experiment on OSR1; 32% in the experiment with PAK1; 5% with PAK2; 0% in the experiment on PAK3. The “%Inh” value with PAK4 turned out to be 5%; with PAK6, 1%; in the experiment with PAK7 it was 0%; with PCTK1, 0%; in the experiment with PCTK2, 0%; in the experiment on PCTK3, 13%. The figures for the “%Inh” value in the experiment on PDGFRA and in the experiment on PDGFRB were 0% and 10%, respectively.

For the compound `COc1ccc(CNC(=O)NC2CCN(c3ccnc(Nc4ccc(F)cc4)n3)C2)cc1` (stereo not shown) [GSK1379706], the “%Inh” value was 0% with NEK4; 35% in the experiment with NEK5; 21% with NEK6; 0% in the experiment on NEK7; 0% in the experiment on NEK9; 26% in the experiment on NIK. Besides, the “%Inh” value in the experiment with NIM1 was found to be 0%; with NLK, 37%; with OSR1, 0%; in the experiment with PAK1, 0%; in the experiment with PAK2 it was 0%; with PAK3, 0%. Further, the “%Inh” value with PAK4 was 0%; with PAK6, 0%; in the experiment on PAK7, 3%; with PCTK1, 0%; in the experiment with PCTK2, 18%; in the experiment on PCTK3, 39%. The figures for the “%Inh” value with PDGFRA and with PDGFRB were 14% and 43%, respectively.

(Values after article PMC5540273 (PLoS ONE, 2017).)
